Results as given in PubChem BioAssay.
“And” between values parts separate entries of the source, which are not always exact repeats. Equal entries are not always repeated. For some assays here: Results with a measured potency or affinity are listed apart. The source made the active and inactive calls. Rule as the data show it, unless noted: active = parasite load remaining mostly below about 12% (no sharp cut-off); inactive = mostly above about 10%.

Tests used:
[1] = blockers of polyQ-driven CASP3 activation – cell-based (AID 1583); settings: polyglutamine-induced caspase-3 activation, cell assay; stronger effect = higher value;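 tested at 10 µM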
[2] = yeast 75Q aggregation reduction – 75Q-TubU reporter (AID 1593); settings: Yeast 75Q polyglutamine aggregation reporter
[3] = restoration of touch response, mutant HTT neurons – whole organism, C. elegans mechanosensory neurons, N-terminal huntingtin (AID 1599); settings: C. elegans polyQ-huntingtin mechanosensory neurons, stronger effect = higher value
[4] = blockers of cytochrome c efflux from mitochondria – biochemical, purified mitochondria (AID 1603); settings: stronger effect = lower value;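 also: mouse liver mitochondria challenged with calcium chloride; signal normalized to the plate average as 100%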
[5] = polyglutamine aggregate formation blockers (AID 1604); settings: polyglutamine-induced protein aggregation inhibition assay; stronger effect = higher value; tested at 2.5 µM
[6] = glutamate transport activators, MN-1 cells, MN-1 cell line (AID 1612); settings: MN-1 motor neuron cells, stronger effect = higher value;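 also: tested at 1 µM final; 0% = mean of DMSO vehicle wells on each plate; positive means more glutamate uptake than control and negative means less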
[7] = GFP-Q80 aggregate reduction, neuronal-like cells, cell-based, NGF-treated PC12, GFPQ80 (AID 1614); settings: PC12 NGF-treated GFP-polyQ80 inclusion reduction;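 also: lower means fewer inclusions and 0 means no inclusions at all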
[8] = 75Q-TubH aggregate inhibition, S. cerevisiae, yeast (AID 1616); settings: S. cerevisiae 75Q-TubH polyglutamine aggregation suppression; stronger effect = higher value
[9] = P. berghei load reduction in hepatocytes – cell-based, HepG2, luciferase luminescence, HepG2 viability, primary screen (AID 624349);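 also: 100% = mean of DMSO negative control wells on the same plate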; settings: P. berghei liver stage in HepG2, luciferase luminescence, concentration not given here; parasite load remaining: stronger effect = lower value; viability: measured here: HepG2 viability without parasites
[10] = EMT-state selective cytotoxicity in co-culture – imaging, PC-3E GFP, TEM4-18 mCherry, primary screen (AID 1345086;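 active = compounds killing one labelled cell type while sparing the other, by normalised counts and ratio limits, not self-fluorescent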;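 as to all read-outs here: cells exposed to compound for 72 h before imaging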;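 as to red/green cell ratio (normalised): normalised mesenchymal count divided by normalised epithelial count so high means epithelial killing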); settings: PC-3E GFP / TEM4-18 mCherry co-culture, imaging cell counts, at 1 µM; for red/green cell ratio (normalised): actives lie on both sides, counts scaled to control wells, 1 = unselective
[11] = viability loss with induced miR-34 in A549 – imaging, A549 dox-inducible miR-34, nuclei and caspase counts, primary screen (AID 1347080;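 active = compounds whose cell count with miR-34 switched on is under 0.7 times the count with it off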); settings: A549 miR-34 inducible, Hoechst nuclei count, 48 h
[12] = biological target: Mitogen-activated protein kinase 7 (Homo sapiens) (UniProt Q13164); experiment: Gal4-ERK5 driven luciferase induction – cell-based, HTS, primary screen (AID 1508626;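 active = luciferase signal above three times the same-plate solvent-only control wells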;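 also: luciferase driven by Gal4-ERK5 fusion binding five Gal4 sites before minimal TATA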); settings: HeLa Gal4-ERK5 transactivation, 18 h, at 5 µM, stronger effect = higher value
Mitogen-activated protein kinase 7 (Homo sapiens), sequence (Q13164 whole entry, looked up, the tested form may be a part): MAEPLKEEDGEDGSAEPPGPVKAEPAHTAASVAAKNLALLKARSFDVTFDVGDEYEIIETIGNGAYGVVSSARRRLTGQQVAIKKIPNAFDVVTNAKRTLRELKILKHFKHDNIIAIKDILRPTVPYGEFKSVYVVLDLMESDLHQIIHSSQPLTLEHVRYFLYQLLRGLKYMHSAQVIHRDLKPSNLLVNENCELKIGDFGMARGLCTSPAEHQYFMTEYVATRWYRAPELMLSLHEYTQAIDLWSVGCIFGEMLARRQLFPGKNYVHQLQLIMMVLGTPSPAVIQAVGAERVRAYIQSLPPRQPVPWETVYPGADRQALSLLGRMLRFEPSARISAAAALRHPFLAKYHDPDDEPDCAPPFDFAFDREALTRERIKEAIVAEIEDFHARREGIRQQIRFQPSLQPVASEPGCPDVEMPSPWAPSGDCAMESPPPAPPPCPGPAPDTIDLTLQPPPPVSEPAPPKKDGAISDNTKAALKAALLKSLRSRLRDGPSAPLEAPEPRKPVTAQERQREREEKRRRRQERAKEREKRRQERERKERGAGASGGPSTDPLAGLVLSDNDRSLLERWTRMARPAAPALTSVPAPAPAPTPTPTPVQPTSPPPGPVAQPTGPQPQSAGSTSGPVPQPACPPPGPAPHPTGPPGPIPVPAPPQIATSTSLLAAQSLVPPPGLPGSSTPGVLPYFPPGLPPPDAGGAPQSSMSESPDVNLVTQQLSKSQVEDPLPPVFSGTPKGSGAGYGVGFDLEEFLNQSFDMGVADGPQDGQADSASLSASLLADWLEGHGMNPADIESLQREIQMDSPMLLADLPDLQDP

[13] = biological target: NAD(+) hydrolase SARM1 (Homo sapiens) (UniProt Q6SZW1); experiment: blocking NAD cleavage by SARM1 SAM-TIR – cell lysate, NAD-Glo luminescence (AID 1508614;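 active = compound whose remaining NAD level is above about 45 nM, limit read from the data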;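 also: higher remaining NAD means stronger inhibition of SARM1 NADase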); settings: SAM-TIR HEK293T lysate NADase, at 1 µM, stronger effect = higher value
NAD(+) hydrolase SARM1 (Homo sapiens), sequence (Q6SZW1 whole entry, looked up): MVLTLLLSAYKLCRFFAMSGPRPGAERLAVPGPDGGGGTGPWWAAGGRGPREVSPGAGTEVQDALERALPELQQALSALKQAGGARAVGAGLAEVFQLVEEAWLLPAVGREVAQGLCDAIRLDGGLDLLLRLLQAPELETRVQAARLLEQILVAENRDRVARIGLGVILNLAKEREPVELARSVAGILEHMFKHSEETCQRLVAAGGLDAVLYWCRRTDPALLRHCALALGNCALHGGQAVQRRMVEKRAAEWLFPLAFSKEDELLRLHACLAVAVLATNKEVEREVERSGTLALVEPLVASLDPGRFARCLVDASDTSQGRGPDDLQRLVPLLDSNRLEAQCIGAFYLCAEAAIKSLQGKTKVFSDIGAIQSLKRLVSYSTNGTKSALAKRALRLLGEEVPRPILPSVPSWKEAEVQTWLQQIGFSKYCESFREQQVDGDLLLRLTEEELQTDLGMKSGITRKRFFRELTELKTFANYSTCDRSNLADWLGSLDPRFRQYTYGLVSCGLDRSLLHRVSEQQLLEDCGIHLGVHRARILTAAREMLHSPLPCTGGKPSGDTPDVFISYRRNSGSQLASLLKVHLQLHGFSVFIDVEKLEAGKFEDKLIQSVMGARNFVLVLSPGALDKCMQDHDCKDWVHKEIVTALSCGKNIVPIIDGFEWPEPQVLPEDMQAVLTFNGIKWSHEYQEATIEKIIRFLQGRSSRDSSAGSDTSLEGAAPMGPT

[14] = measured here: epithelial PC-3E GFP cell survival
[15] = measured here: mesenchymal TEM4-18 mCherry cell survival
[16] = stronger effect = lower value, cell number ratio, induced over uninduced
[17] = measured here: relative caspase fold change +Dox/-Dox
[18] = measured here: total cells with miR-34 induction, stronger effect = lower value
[19] = measured here: total cells without miR-34 induction

Structure (SMILES)	inhibition [1]	score [2]	rescue above control [3]	cytochrome c release ratio [4]	inhibition of aggregation [5]	glutamate uptake change [6]	inclusion score [7]	aggregation suppression score [8]	parasite load remaining [9]	viability [9]	red/green cell ratio (normalised) [10]	normalised cell number [10, 14]	normalised cell number [10, 15]	fold change [11, 16]	fold change [11, 17]	cell count [11, 18]	cell count [11, 19]	luciferase signal [12]	remaining NAD [13]
CN[C@@H]1[C@H](OC2[C@H](O[C@H]3[C@H](O)[C@@H](O)[C@H](N=C(N)N)[C@@H](O)[C@@H]3N=C(N)N)O[C@@H](C)[C@]2(O)C=O)O[C@@H](CO)[C@H](O)[C@H]1O (some centres undefined)	11%	1.53	0.21	1.12	65.1%	10.8%	1.5	1.33	83% (inactive) and 43.9% (inactive)	71.2% and 98.6%	1.2 (inactive)	1.02	1.22	0.885 (inactive)	2.64	11600	13100	–	–
CC(=O)Oc1c(C)c(C)c2c(c1C)CCC(C)(CCCC(C)CCCC(C)CCCC(C)C)O2 (centres undefined)	1.05%	-0.71	1.2	0.62	56.3%	6.04%	2	0.546	74.6% (inactive)	96%	0.9 (inactive)	0.92	0.84	0.901 (inactive)	1.55	11100	12300	44 AU (inactive)	–
CC(C)Nc1ncccn1	–	–	–	–	–	–	–	–	–	–	0.89 (inactive)	1.16	1.03	0.885 (inactive)	0.978	8370	9450	–	10 nM (inactive)
CO/N=C(/C(=O)NC1C(=O)N2C(C(=O)O)=C(COC(N)=O)CSC12)c1ccco1 (centres undefined)	8.13%	1.48	-9.55	1.1	28.8%	14.5%	2	1.29	180% (inactive) and 36.7% (inactive)	72.5% and 86.1%	0.94 (inactive)	1.04	0.97	0.899 (inactive)	3.3	11600	12900	–	–
CC(=O)OCC(=O)[C@H]1CCC2C3CCC4=CC(=O)CC[C@]4(C)C3CC[C@@]21C (some centres undefined)	-3.1%	0.92	-2.35	1.07	63.5%	23%	2.5	0.669	44.3% (inactive)	97.7%	1.09 (inactive)	1.34	1.47	0.848 (inactive)	2.3	9410	11100	–	–
CC(=O)[C@@]1(O)CCC2C3C[C@H](C)C4=CC(=O)C=CC4(C)[C@@]3(F)[C@@H](O)C[C@@]21C (some centres undefined)	8.98%	1.5	24.4	0.92	-25.4%	25.3%	3	1.45	116% (inactive) and 26.7% (inactive)	75.2% and 95.6%	1.21 (inactive)	1.18	1.43	0.851 (inactive)	3.38	7310	8590	–	–
CO[C@H]1C[C@H](O[C@H]2[C@H](C)[C@@H](OC3O[C@H](C)C[C@H](N(C)C)[C@H]3O)[C@@H](C)C[C@]3(CO3)C(=O)[C@H](C)[C@@H](O)[C@@H](C)[C@@H](C)OC(=O)[C@@H]2C)O[C@@H](C)[C@@H]1O (some centres undefined)	27%	1.24	28.2	0.97	7.94%	5.06%	2	1.24	283% (inactive) and 48.5% (inactive)	76% and 96.5%	1.12 (inactive)	0.84	0.94	0.824 (inactive)	2.52	10700	13000	–	–
Cn1nnnc1SCC1=C(C(=O)O)N2C(=O)C(NC(=O)C(O)c3ccccc3)C2SC1 (centres undefined)	15.1%	1.62	-1.89	1.02	39.4%	14.2%	2	1.25	39.2% (inactive)	86%	0.9 (inactive)	1.03	0.93	0.886 (inactive)	4.15	11200	12600	–	–
C=C1CC[C@H](O)C/C1=C/C=C1\CCC[C@]2(C)C([C@H](C)/C=C/[C@H](C)C(C)C)CC[C@@H]12 (some centres undefined)	1.02%	0.91	1.1	1.43	63.2%	0.71%	3	0.441	81.3% (inactive) and 44.7% (inactive)	73.5% and 101%	1.11 (inactive)	1.28	1.42	0.922 (inactive)	2.88	11200	12200	–	–
CC1(C)O[C@@H]2CC3C4CCC5=CC(=O)C=C[C@]5(C)[C@@]4(F)[C@@H](O)C[C@]3(C)[C@]2(C(=O)CO)O1 (some centres undefined)	7.99%	0.99	-3.95	1.15	85.2%	20.7%	2	1.19	187% (inactive) and 62.4% (inactive)	64.4% and 84.9%	1.43 (inactive)	0.86	1.23	0.787 (inactive)	3.14	6650	8440	–	–
C[C@]12CCC3c4ccc(O)cc4CCC3C1C[C@@H](O)[C@@H]2O (some centres undefined)	-10.9%	0.64	0.35	0.85	84.5%	-5.15%	2	0.718	84.5% (inactive) and 67.1% (inactive)	72.3% and 96.2%	0.95 (inactive)	1	0.95	0.868 (inactive)	1.18	11100	12800	–	–
